# PostGolgi yeast – growth inhibition of a yeast mutant, post-Golgi transport screen; post-Golgi transport phenotypic cell assay; inhibition, % at 10 µM; actives 0.9% (n = 98,000);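 also: yeast cells grown in 1536-well plates; yeast grown about 18 h at 30C before absorbance read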
# CYP2C19 activ – cytochrome P450 2C19 (human) activation. P33261. recombinant CYP2C19, luciferin-H EGE luminescence; stronger effect = higher value; 0 = fully inhibited enzyme, 1 = untreated enzyme. activation factor at 5 µM. 96,000 tested, under 10 active;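 active = activation factor of at least 2 at 5 µM in the primary screen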;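 also: 0 = wells with 2.5 mM tranylcypromine and 1 = vehicle-only wells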
# CYP2C19 inhib – human CYP2C19 inhibition. inhibition, % at 5 µM. CYP2C19 Supersomes, luciferin-H EGE luminescence, 30 min. AID 778. actives 21% (n = 96,000);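 active = CYP2C19 inhibition above a set limit at 5 µM in the primary screen, cut at about 50% in these data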;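 also: plate controls were negative control wells for no effect and 2.5 mM tranylcypromine positive control for full effect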
# PostGolgi ctrl – growth of the yeast control strain, post-Golgi counter-screen. actives 5% (n = 98,000). efflux-deficient yeast background strain, growth absorbance A615, 16 h. inhibition, % at 10 µM. AID 738
# CYP2C9 act – increases human cytochrome P450 2C9 activity | recombinant CYP2C9, luciferin-H conversion, luminescence; stronger effect = higher value; factor 1 = untreated enzyme, 0 = blocked | actives 1.4% (n = 96,000) | P11712 | activation factor at 5 µM | AID 1024;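 active = activation factor of 2 or more for CYP2C9 at a 5 µM dose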;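 also: 0 = sulfaphenazole-blocked wells and 1 = vehicle-only wells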
# Target sequence (P11712 whole entry, looked up): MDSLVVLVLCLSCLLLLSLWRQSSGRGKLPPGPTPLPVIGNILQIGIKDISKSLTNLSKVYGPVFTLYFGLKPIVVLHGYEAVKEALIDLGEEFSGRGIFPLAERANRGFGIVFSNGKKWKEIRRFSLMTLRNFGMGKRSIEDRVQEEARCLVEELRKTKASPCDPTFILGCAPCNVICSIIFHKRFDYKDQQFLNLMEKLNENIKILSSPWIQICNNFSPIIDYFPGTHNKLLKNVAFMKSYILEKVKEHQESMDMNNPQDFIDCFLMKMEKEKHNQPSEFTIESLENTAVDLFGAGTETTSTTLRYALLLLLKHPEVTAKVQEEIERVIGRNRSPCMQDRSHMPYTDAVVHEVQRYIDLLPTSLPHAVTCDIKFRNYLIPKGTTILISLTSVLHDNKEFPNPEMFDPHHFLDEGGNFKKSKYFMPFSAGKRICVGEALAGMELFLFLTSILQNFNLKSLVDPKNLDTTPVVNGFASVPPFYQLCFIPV
# CYP2C9 inh – human CYP2C9 inhibition; P11712; CYP2C9 Supersomes, luciferin-H conversion, luminescence; inhibition, % at 5 µM; actives 20% (n = 96,000); AID 777;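 active = blocking of liver enzyme CYP2C9 beyond about 50% at 5 µM, limit read from the data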
# Numbers without * were called inactive; nt = not tested or not shown. Sampled rows, rich in hits. Any-hit rate of the full collection: about 32%. Rule as the data show it, unless noted: active = inhibition above about 30%; inactive = the rest.
SMILES,PostGolgi yeast,CYP2C19 activ,CYP2C19 inhib,PostGolgi ctrl,CYP2C9 act,CYP2C9 inh
CCc1c(C(=O)O)[nH]c2ccc(Br)cc12,-4,1,-2,15,0.7,26
Cc1cc(=O)oc2cc(OCC(=O)N3CCCc4ccccc43)ccc12,-6,0.6,44,2,0.2,75*
COC(=O)[C@H](C)NC(=O)NC1CCCc2ccccc21 (some centres not stated),-1,0.9,13,6,1,-4
CC1(CC(=O)O)C(=O)N=C2C=CC=CN21 (configuration not stated),5,nt,nt,-10,nt,nt
COc1cccc(Oc2cnc(N)nc2-c2ccc(OC)cc2O)c1,-1,0.2,76*,6,0.2,79*
CCOC(=O)C1C(=O)CC(=O)CC1CC(C)SCC (configuration not stated),-2,0.9,6,2,1.1,-10
O=C(CS(=O)(=O)Cc1ccccc1)Nc1nc2c(s1)CCCC2,-13,0.4,56*,25,1,-3
Cc1c(NCc2nc3ccccc3[nH]2)c(=O)n(-c2ccccc2)n1C,-4,0.6,42,-7,0.9,10
O=C(O)c1cc(-c2ccc(/C=N/Nc3ccc(Cl)cc3)o2)ccc1Cl,63*,0.9,8,10,0.7,33
CCCCNS(=O)(=O)c1ccc2nc(SCC(=O)N3CC(C)OC(C)C3)[nH]c2c1 (configuration not stated),15,0.6,42,14,0.4,55*
Cc1occc1C(=O)Nc1cccc(C(=O)NCc2ccccc2)c1,-2,0.3,68*,22,0.1,93*
Cn1cccc1-c1nc2ccc(NC(=O)c3ccccc3)cc2[nH]1,-4,0.2,78*,7,0.3,68*
COc1ccc(S(=O)(=O)Nc2ccc3c(c2)OCO3)cc1,-2,0.1,93*,8,0.4,56*
NC(=O)C1CCN(C(c2ccccc2Cl)c2nnnn2Cc2ccc3c(c2)OCO3)CC1 (configuration not stated),-3,0.2,81*,13,0.3,68*
Cc1cccc(OCc2nnc(SCC(=O)N(C(C)C)C(C)C)n2Cc2ccco2)c1C,17,0.5,54*,12,0.6,38
COc1cc(C)c(CNc2ccc(OC)c(OC)c2)cc1C,14,0,97*,-18,0.5,48
CC(C)COc1ccc(-c2nn(-c3ccccc3)cc2C(=O)Nc2nccs2)cc1,21,0.8,16,4,0.6,37
c1ccc2c(-c3nc4ncccc4o3)cccc2c1,7,1,-1,15,3.3*,-228
O=C(NC(Nc1ncccn1)C(=O)c1ccccc1)c1ccccc1 (configuration not stated),3,0.2,78*,23,0.2,77*
COc1cccc(C(=O)NC(=S)Nc2ccc3c4c(cccc24)CC3)c1,1,1,-2,2,2*,-97
CN(Cc1ccccc1)Cc1nc2c(c(=O)n(C)c(=O)n2C)n1Cc1ccc(F)cc1,-11,0.7,26,27,0.3,72*
CCCOc1ccc(-c2nc(C#N)c(N3CCN(CC)CC3)o2)cc1,-4,0.6,38,2,0.7,26
O=C(NC1CCCCC1)NC1CC2CCCC(C1)N2C1CCCC1 (configuration not stated),11,nt,nt,6,nt,nt
COC(=O)Cn1cnc2c(C#N)c3n(c2c1=O)CCCCC3,0,0.9,14,-3,0.9,12
CCOC(=O)C1(S(=O)(=O)c2ccc(Cl)cc2)CCN(Cc2ccc(Cl)cc2)CC1,-4,0.4,57*,15,0.3,69*
SMILES,PostGolgi yeast,CYP2C19 activ,CYP2C19 inhib,PostGolgi ctrl,CYP2C9 act,CYP2C9 inh
O=C(/C=C/c1ccc(Cl)cc1Cl)NCc1ccncc1,0,0.2,81*,8,0.2,76*
Nc1cc(Cl)nc(N/N=C/c2ccccc2[N+](=O)[O-])n1,-2,0.9,10,5,1.1,-6
COc1ccc2nc(NC(=O)CN(C)S(=O)(=O)c3cccs3)sc2c1,22,0.2,80*,5,0.4,62*
CCn1c(Cn2nnc(-c3ccccc3)n2)nnc1SCC(=O)Nc1cccc(C(C)=O)c1,-6,0.3,70*,2,0.6,42
Clc1ccc(-n2c(SC/C=C/c3ccccc3)nnc2-c2cccnc2)cc1,-7,0.4,56*,35*,0.7,34
COC(=O)[C@H](CCSC)NC(=O)Nc1cc(C)ccc1C,1,1,3,9,1,0
Cc1cc(C)c2c(-n3cccc3)nn(CC#N)c2n1,-6,0.8,20,4,0.9,6
O=C(CS(=O)CC(=O)N(CC(=O)NC1CCCC1)C1CCCCC1)Nc1ccc(F)cc1 (configuration not stated),4,0.9,8,7,0.4,57*
CCOC(=O)CN(C(=O)CSc1nnc(COc2ccc(OC)cc2)n1C)c1ccccc1,-1,1.1,-8,-5,0.6,35
O=C1CSC(=S)N1CC1CCCO1 (configuration not stated),7,0.8,20,8,0.8,20
CCOc1ccc(OCCCCNCCN)cc1,7,0.9,6,8,1,4
O=C(CCC(=O)N(CC(=O)NC1CCCCC1)Cc1ccco1)Nc1nccs1,6,0.9,13,7,0.9,14
O=S(=O)(c1cccs1)N1CCC(Cc2ccccc2)CC1,-5,0.9,6,35*,0.8,20
COC(=O)c1ccccc1NC(=O)COC(=O)c1cccnc1,19,0.5,50,8,0.6,40
COc1ccccc1NS(=O)(=O)c1ccc(C)c(C(N)=O)c1,-2,0.1,88*,11,1,-4
O=C(CN1CCOCC1)Nc1ccccc1Cl,7,0.8,19,12,1,1
CS(=O)(=O)Nc1ccc(S(=O)(=O)N2CCOCC2)cc1,5,1,3,6,1,4
Cn1c(SCC(=O)Nc2nccs2)nnc1-c1ccncc1,-1,0.6,40,0,0.7,32

# From PubChem
